# USP8 block – inhibitors of human USP8 deubiquitinase; purified USP8, Ub-rhodamine cleavage fluorescence, 30 min; inhibition, % at 20 µM; hit rate 4.2% among 47,000; AID 1645853, 2021
# UCHL1 block – inhibitors of human UCHL1 deubiquitinase. Ubiquitin carboxyl-terminal hydrolase isozyme L1 (Homo sapiens), P09936. purified UCHL1, Ub-rhodamine cleavage fluorescence. inhibition, % at 20 µM. hit rate 0.2% among 47,000
# Target sequence (P09936 whole entry, looked up): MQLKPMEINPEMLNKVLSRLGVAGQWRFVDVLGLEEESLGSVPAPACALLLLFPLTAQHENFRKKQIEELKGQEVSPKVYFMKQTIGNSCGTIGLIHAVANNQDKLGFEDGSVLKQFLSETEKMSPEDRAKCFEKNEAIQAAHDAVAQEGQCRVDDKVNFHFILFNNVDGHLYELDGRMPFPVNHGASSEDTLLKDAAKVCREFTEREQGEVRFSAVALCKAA
# USP7 block – inhibitors of human USP7 deubiquitinase; purified USP7, Ub-rhodamine cleavage fluorescence; inhibition, % at 20 µM; hit rate 0.3% among 47,000; AID 1645854, 2021
# USP10 block – inhibitors of human USP10 deubiquitinase; Ubiquitin carboxyl-terminal hydrolase 10 (Homo sapiens), Q14694; purified USP10, Ub-rhodamine fluorescence, 60 min; inhibition, % at 20 µM; hit rate 1.1% among 47,000; AID 1645856, 2021
# OTUD3 block – inhibitors of human OTUD3 deubiquitinase; OTU domain-containing protein 3 (Homo sapiens), Q5T2D3; purified OTUD3, Ub-rhodamine fluorescence, 2 h; inhibition, % at 25 µM; hit rate 0.7% among 47,000
# A number is an active result; . = inactive. In the library only some 5% were active in any assay of this set; here they are far more common. Cut-off read from the data, not from the text of the source: active = inhibition above about 30%; inactive = the rest.
SMILES,USP8 block,UCHL1 block,USP7 block,USP10 block,OTUD3 block
O=C(Oc1ccc2c(c1)OCO2)C(c1ccccc1)c1ccccc1,31.3,.,.,.,.
CCC(=O)Nc1ccc(-n2cnc(C(=O)N3CCC(C)CC3)c2)nc1,.,.,.,.,.
Cc1sc(NC(=O)CNc2ccccc2)nc1-c1ccc2c(c1)CCN2C(=O)C1CCCCC1,63,.,.,.,.
O=C(NC1CC1)c1nc(-c2cn(-c3ccc(Cl)cc3)nn2)no1,40,.,.,.,.
O=C(Nc1ccc(F)c(F)c1)c1cnc2ccccc2n1,.,.,.,.,.
Cc1ccc(C2C3=C(NCCN=C3c3ccccc3)C(=O)N2c2ccccc2)cc1 (stereo not drawn),.,.,.,.,.
Cc1ccc2[nH]c(=O)c(CN(CC3COCCO3)S(=O)(=O)c3ccc(F)cc3)cc2c1 (stereo not drawn),35.1,.,.,.,.
COc1cccc(N2CCN(c3ccc4nnc(CCC(=O)NCCC5=CCCCC5)n4n3)CC2)c1,69.2,.,.,.,.
CCCCc1ccc(N2C=NS(=O)(=O)c3cccnc32)cc1,.,.,.,.,.
Cc1ccc2c(C)nc(Nc3ncc4c(n3)CC(c3ccco3)CC4=O)nc2c1 (stereo not drawn),61,.,.,.,.
Cc1[nH]nc(NC(=O)C2COc3ccccc3O2)c1-c1ccccc1 (stereo not drawn),47,32,.,.,37
Cc1ccc2c(Nc3ccccc3)c(-c3nc(C)no3)cnc2n1,.,.,.,.,.
Cc1cc(O)c2c(c1)C(=O)c1cc(O)ccc1C2=O,.,.,.,.,.
O=C(Nc1nc2c(s1)CN(C(=O)c1cc(-c3ccco3)on1)CC2)C1CC1,.,.,.,.,.
O=[N+]([O-])c1ccc(-c2nc3ccccn3c2Br)cc1,.,.,.,.,.
CC1NC(=O)C(CC(N)=O)NC(=O)C(C(C)O)NC(=O)C(Cc2ccc(O)cc2)NC(=O)C(C(C)C)NC(=O)C(NC(=O)CC(O)CCCCCCCCCCCCN=C(N)N)C(C)OC1=O (stereo not drawn),.,.,.,.,73.4
O=C(NCc1ccco1)N1CCCn2nc(-c3cccnc3)cc2C1,.,.,.,.,.
Cc1ocnc1C(=O)N[C@@H]1C[C@@H](Oc2ccccc2)[C@H](O)[C@H]1N1CCCC1,.,.,.,.,.
COc1ccc(CCC(=O)Nc2nnc(C3CC(=O)N(c4ccccc4)C3)s2)cc1 (stereo not drawn),.,.,.,34.0,.
Cc1ccccc1-n1nnnc1C1(Nc2cc([N+](=O)[O-])ccc2O)CCCCC1,.,.,.,.,.
Nc1c(-c2ccsc2)cnn1-c1ccccc1,57,.,.,.,.
COc1ccc(/C=C/C(=O)Nc2ccc(Cl)c(-c3nc4ncccc4o3)c2)cc1,58,.,.,.,.
CC1CCc2c(sc(NC(=O)c3cccc(S(C)(=O)=O)c3)c2C(N)=O)C1 (stereo not drawn),75.4,.,.,.,.
Cc1sc(NC(=O)CN2CCc3ccccc3C2)nc1-c1ccc2c(c1)CCN2C(=O)C(C)C,47,.,.,.,.
Cc1ccc(-c2c3c4n(c(-c5ccc(Cl)cc5)cn4c2C(=O)Nc2ccccc2Cl)CCCC3)cc1,43,.,.,.,.
SMILES,USP8 block,UCHL1 block,USP7 block,USP10 block,OTUD3 block
O=C(NCc1cccnc1)c1c2c(NCC3CC3)ncnc2n2ccccc12,68,.,.,.,.
COCCCNC(=O)C1c2ccccc2C(=O)N1Cc1ccc2c(c1)OCO2 (stereo not drawn),.,.,.,.,.
Cn1c2ccccc2c(=O)c2c(=O)n(Cc3ccccc3)c(-c3ccc(C(C)(C)C)cc3)nc21,.,.,.,.,.
O=C(O)c1c(CNCc2cccs2)c2ccccc2n1Cc1cccc(F)c1,.,.,.,.,.
Cc1cccc(C(=O)N2CCc3cc(-c4nc(NC(=O)C5(c6ccc(Cl)cc6)CCC5)sc4C)ccc32)c1,33,.,.,.,.
CC(C)=CCc1c2c(c3occ(-c4ccc(O)cc4)c(=O)c3c1O)C=CC(C)(C)O2,.,.,.,.,43.6
CC(C(=O)NCCc1ccccc1)n1nc(-c2ccccc2)c2cc(Cl)ccc21 (stereo not drawn),31,.,.,.,34
Cc1cc(C)cc(NC(=O)c2c(O)c3ccccc3[nH]c2=O)c1,42,.,.,.,.
Cc1cc(N2CC3(CCCCC3)OC2=O)nc(C2CCN(S(C)(=O)=O)CC2)n1,31,.,.,.,.
CC1=C(Cn2c3cccc(=O)c-3nc3ccccc32)CCC(C)(C)C1,59,62,35,58,74
CC(=O)Nc1ccc(O)c(-c2nc3cc(C)ccc3o2)c1,.,.,.,.,.
C=C(CC[C@@H](C)[C@H]1CC[C@@H]2[C@]1(C)C[C@@H](O)[C@@]13C[C@@]14C(=O)C[C@H](O)[C@@](C)(C(=O)O)[C@@H]4C(=O)C[C@]23O)C(C)C,.,.,.,.,.
CNc1nc2c(c(=O)n1Cc1ccccc1)CN(C(=O)c1ccc(OC)cc1)CC2,.,.,.,.,.
Cc1nc(C2CCCCN2S(C)(=O)=O)nc2c1CC(=O)N2Cc1cccc(F)c1 (stereo not drawn),.,.,.,.,.
CN(c1ccc(Oc2ccc(C(F)(F)F)cn2)cc1)S(=O)(=O)c1ccccc1,73,.,.,.,.
COC(=O)c1ccc(OCC2c3cc(OC)c(OC)cc3CCN2C(=O)Cc2ccc(F)cc2)cc1 (stereo not drawn),36.1,.,.,.,.
COc1ccc(CNc2nc3c(c(=O)n2C)CN(C(=O)Nc2cccc(C#N)c2)CC3)cc1,.,.,.,.,.
Cc1cccc(C)c1NC(=O)C1(NC(=O)c2ccc(Br)cc2)CCCCC1,43,.,.,.,.
COc1ccc(CN2CCN(C(C)c3nnc(-c4ccc(F)cc4)o3)CC2)cc1OC (stereo not drawn),.,.,.,.,.
COc1ccc(-n2c(C)c(C)n3c4c(=O)[nH]c(=O)n(C)c4nc23)c(OC)c1,.,.,.,.,.
O=C(c1[nH]nc2c1COc1ccccc1-2)N1CCN(c2ccccn2)CC1,50,.,.,.,.
COc1ccc(O)c(C(=O)c2cc(C#N)c(=O)n(-c3cccc(C(F)(F)F)c3)c2)c1,65.2,.,.,.,.
Cc1cc(CN2CCOCC2)c(NC(=O)c2ccco2)s1,.,.,.,.,.
Cc1ccc(NC(=O)N2CCC3(CC2)Nc2ccccc2-n2cccc23)cc1,.,.,.,.,.

# From PubChem
